Compounds without any hit were thinned out: in the full panel of roughly 79,000, 15% have a hit. Calls of active or inactive are those of the source. No stated cut-off is given here; in the data, active means growth inhibition above about 70%; inactive means the rest.
How the values were obtained:
[1] = NCI Yeast Anticancer Drug Screen. Data for the rad52 strain (AID 147);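 further: 0% = growth of vehicle-treated control cultures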; conditions: S. cerevisiae rad52 mutant growth inhibition, hits give high values
Summary of the method: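 Measured: yeast growth inhibition. System: strain with a defined DNA damage repair alteration. Reference: vehicle-treated control cultures.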

[2] = NCI Yeast Anticancer Drug Screen. Data for the wt1 strain (AID 149);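 further: 0% = growth of vehicle-treated wt1 cultures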; conditions: S. cerevisiae wt1 strain (SPY 50644) growth inhibition, hits give high values
Summary of the method: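 Yeast wt1 strain exposed to compounds; growth inhibition measured relative to vehicle-treated controls.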

[3] = NCI Yeast Anticancer Drug Screen. Data for the rad50 strain (AID 155);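 further: 0% = growth of vehicle-only cultures of the same strain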; conditions: S. cerevisiae rad50 strain growth inhibition, hits give high values
Summary of the method: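 Yeast carrying a defined DNA repair defect were exposed to test compounds, and growth was compared with vehicle-treated controls to give percent inhibition.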

[4] = NCI Yeast Anticancer Drug Screen. Data for the mec2-1 strain (AID 157); conditions: S. cerevisiae mec2-1 strain, hits give high values
Summary of the method: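 Test agents were screened against the mec2-1 yeast strain, with defined DNA repair or cell cycle alteration. Growth was scored as inhibition against vehicle-only controls.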

[5] = NCI Yeast Anticancer Drug Screen. Data for the sgs1 mgt1 strain (AID 161);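 further: 0% = growth of cultures given vehicle only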; conditions: S. cerevisiae sgs1 mgt1 strain, hits give high values
Summary of the method: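 Genetically altered yeast, compound exposure, growth inhibition relative to vehicle.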

[6] = NCI Yeast Anticancer Drug Screen. Data for the CLN2oe strain (AID 163);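 further: 0% = growth of vehicle-only control cultures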; conditions: S. cerevisiae CLN2oe strain, hits give high values
Summary of the method: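 Here, growth inhibition in a cell-cycle-altered yeast strain after compound exposure was quantified against vehicle control growth.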

[7] = NCI Yeast Anticancer Drug Screen. Data for the cln2 rad14 strain (AID 165);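 further: 0% = growth equal to vehicle treated cultures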; conditions: S. cerevisiae cln2 rad14 strain, hits give high values
Summary of the method: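 Growth of compound-exposed yeast (cln2 rad14 genotype) measured and expressed as inhibition relative to vehicle.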

[8] = NCI Yeast Anticancer Drug Screen. Data for the bub3 strain (AID 167); conditions: S. cerevisiae bub3 mutant strain, hits give high values
Summary of the method: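 Compounds were applied to a genetically altered yeast strain carrying a cell-cycle control defect. Growth inhibition was scored against vehicle-treated controls.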

[9] = NCI Yeast Anticancer Drug Screen. Data for the wt2 strain (AID 169);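 further: 0% = growth of vehicle-treated yeast cultures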; conditions: S. cerevisiae wt2 strain growth inhibition, hits give high values
Summary of the method: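 Genetically defined yeast strains from a DNA-repair/cell-cycle panel were used. Compound-exposed yeast growth was measured, and the inhibition was calculated relative to vehicle treatment.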

[10] = NCI Yeast Anticancer Drug Screen. Data for the mlh1 strain (AID 171);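 further: 0% = growth of vehicle-treated control cultures of the same strain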; conditions: S. cerevisiae mlh1 strain growth inhibition, hits give high values
Summary of the method: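 Here the genetically defined yeast mutant is grown with each compound, and the extent to which its growth falls below that of vehicle-exposed cells is reported.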

[11] = NCI Yeast Anticancer Drug Screen. Data for the sgs1 strain (AID 173);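 further: 0% = growth of vehicle-only control cultures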; conditions: S. cerevisiae sgs1 mutant, hits give high values
Summary of the method: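 Relative growth inhibition, referenced to vehicle, was determined in a yeast strain with a defined alteration affecting DNA damage repair or cell cycle control after compound exposure.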

[12] = NCI Yeast Anticancer Drug Screen. Data for the rad18 strain (AID 177); conditions: S. cerevisiae rad18 mutant growth inhibition, hits give high values
Summary of the method: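 Screen uses a yeast strain with a defined lesion in DNA damage repair; compound effect is read as loss of growth compared to untreated vehicle cultures.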

[13] = NCI Yeast Anticancer Drug Screen. Data for the rad50EPP+ strain (AID 151);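 further: 0% = growth of vehicle-treated control cultures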; conditions: S. cerevisiae rad50 mutant strain, hits give high values
Summary of the method: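 One strain with a rad50 alteration (rad50EPP+) was compound-treated, its growth then compared to that of vehicle controls.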

[14] = NCI Yeast Anticancer Drug Screen. Data for the mgt1 strain (AID 153); conditions: S. cerevisiae mgt1 mutant growth inhibition, hits give high values
Summary of the method: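 After exposure of the mgt1 yeast mutant to compound, growth was measured and reported as inhibition compared with vehicle controls.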

[15] = NCI Yeast Anticancer Drug Screen. Data for the rad14 strain (AID 159);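 further: 0% = growth of vehicle-treated control cultures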; conditions: S. cerevisiae rad14 strain growth inhibition, hits give high values
Summary of the method: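 Yeast cells carrying a defined DNA-repair defect were exposed to compounds, and growth inhibition was calculated relative to vehicle-treated control cultures.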

[16] = NCI Yeast Anticancer Drug Screen. Data for the mlh1 rad18 strain (AID 175); conditions: S. cerevisiae mlh1 rad18 strain growth inhibition, hits give high values
Summary of the method: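 In this whole-cell yeast screen, a strain with altered DNA damage repair is challenged with compound, and its growth is measured against matched vehicle-treated controls.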

[17] = at 5.0 µM (retest, dose inferred, filed as 0.5)
[18] = at 50.0 µM (retest, dose inferred, filed as 5.0)

Measured: growth inhibition

Cc1ccc(S(=O)(=O)N/N=C/C2(c3ccccc3)c3ccccc3-c3ccccc32)cc1
active: [1]; at 11.0 µM 79% | [1]; at 33.0 µM 93% | [1]; at 100.0 µM 86% | [2]; at 33.0 µM 87% | [2]; at 100.0 µM 83% | [3]; at 11.0 µM 82% | [3]; at 33.0 µM 90% | [3]; [18] 92% | [3]; at 100.0 µM 77% | [4]; at 33.0 µM 78% | [4]; [18] 93% | [4]; at 100.0 µM 84% | [5]; [18] 93% | [6]; at 11.0 µM 80% | [6]; at 33.0 µM 91% | [6]; at 100.0 µM 76% | [7]; [18] 90% | [8]; at 33.0 µM 88% | [8]; [18] 90% | [9]; at 11.0 µM 76% | [9]; at 33.0 µM 91% | [9]; at 100.0 µM 80% | [10]; at 100.0 µM 71% | [11]; at 33.0 µM 82% | [11]; at 100.0 µM 80% | [12]; at 11.0 µM 80% | [12]; at 33.0 µM 91% | [12]; at 100.0 µM 89%
inactive: [1]; at 1.2 µM 41% | [1]; at 3.7 µM 45% | [2]; at 1.2 µM 25% | [2]; at 3.7 µM 13% | [2]; at 11.0 µM 34% | [3]; at 1.2 µM 4% | [3]; at 3.7 µM 36% | [3]; [17] 38% | [3]; at 50.0 µM 29.5% | [4]; at 1.2 µM 25% | [4]; at 3.7 µM 15% | [4]; [17] 22% | [4]; at 11.0 µM 27% | [4]; at 50.0 µM 7.7% | [5]; [17] 31% | [5]; at 50.0 µM 33.8% | [6]; at 1.2 µM 37% | [6]; at 3.7 µM 38% | [7]; [17] 45% | [7]; at 50.0 µM 16.1% | [8]; at 1.2 µM 19% | [8]; at 3.7 µM 9% | [8]; [17] 20% | [8]; at 11.0 µM 54% | [8]; at 50.0 µM 29.1% | [8]; at 100.0 µM 62% | [9]; at 1.2 µM -8% | [9]; at 3.7 µM 18% | [10]; at 1.2 µM 21% | [10]; at 3.7 µM 7% | [10]; at 11.0 µM 30% | [10]; at 33.0 µM 61% | [11]; at 1.2 µM 16% | [11]; at 3.7 µM 15% | [11]; at 11.0 µM 45% | [12]; at 1.2 µM 50% | [12]; at 3.7 µM 52%

CCOC(=O)[C@]1(Br)CC[C@@]1(Br)C(=O)OCC
inactive: [1]; at 1.2 µM -78% | [1]; at 3.7 µM -24% | [1]; at 11.0 µM 31% | [13]; at 1.2 µM -13% | [13]; at 3.7 µM -6% | [13]; at 11.0 µM 29% | [14]; at 1.2 µM -23% | [14]; at 3.7 µM -23% | [14]; at 11.0 µM 23% | [3]; at 1.2 µM -8% | [3]; at 3.7 µM 7% | [3]; [17] 26% | [3]; at 11.0 µM 23% | [3]; [18] 67% | [4]; at 1.2 µM -38% | [4]; at 3.7 µM -25% | [4]; [17] 29% | [4]; at 11.0 µM 27% | [15]; at 1.2 µM -53% | [15]; at 3.7 µM -31% | [15]; at 11.0 µM 14% | [5]; [17] -7% | [5]; [18] -36% | [6]; at 1.2 µM -3% | [6]; at 3.7 µM 15% | [6]; at 11.0 µM 15% | [7]; [17] -7% | [7]; [18] -76% | [8]; at 1.2 µM -38% | [8]; at 3.7 µM -44% | [8]; [17] 2% | [8]; at 11.0 µM -19% | [8]; [18] -38% | [9]; at 1.2 µM -67% | [9]; at 3.7 µM -48% | [9]; at 11.0 µM 6% | [10]; at 1.2 µM -37% | [10]; at 3.7 µM -29% | [10]; at 11.0 µM 35% | [11]; at 1.2 µM -27% | [11]; at 3.7 µM -22% | [11]; at 11.0 µM 43% | [16]; [17] 57% | [12]; at 1.2 µM -58% | [12]; at 3.7 µM -43% | [12]; at 11.0 µM 8%
active: [1]; at 33.0 µM 95% | [1]; at 100.0 µM 97% | [13]; at 33.0 µM 75% | [13]; at 100.0 µM 94% | [14]; at 33.0 µM 96% | [14]; at 100.0 µM 100% | [3]; at 33.0 µM 94% | [3]; at 50.0 µM 89% | [3]; at 100.0 µM 98% | [4]; at 33.0 µM 97% | [4]; [18] 80% | [4]; at 50.0 µM 93.1% | [4]; at 100.0 µM 99% | [15]; at 33.0 µM 94% | [15]; at 100.0 µM 99% | [5]; at 50.0 µM 91.8% | [6]; at 33.0 µM 91% | [6]; at 100.0 µM 99% | [7]; at 50.0 µM 87.3% | [8]; at 33.0 µM 81% | [8]; at 50.0 µM 91.4% | [8]; at 100.0 µM 96% | [9]; at 33.0 µM 98% | [9]; at 100.0 µM 100% | [10]; at 33.0 µM 97% | [10]; at 100.0 µM 99% | [11]; at 33.0 µM 96% | [11]; at 100.0 µM 99% | [16]; [18] 93% | [16]; at 50.0 µM 91% | [12]; at 33.0 µM 93% | [12]; at 100.0 µM 99%

CN[C@@H]1C[C@H]2O[C@@](C)([C@@H]1OC)n1c3ccccc3c3c4c(c5c6ccccc6n2c5c31)C(=O)N[C@@H]4O
inactive: [1]; at 1.2 µM 11% | [1]; at 3.7 µM 35% | [1]; at 11.0 µM 22% | [1]; at 33.0 µM 24% | [1]; at 100.0 µM 38% | [2]; at 1.2 µM -24% | [2]; at 3.7 µM 16% | [2]; at 11.0 µM 15% | [2]; at 33.0 µM 7% | [2]; at 100.0 µM 8% | [3]; at 1.2 µM -34% | [3]; at 3.7 µM -41% | [3]; [17] -17% | [3]; at 11.0 µM -23% | [3]; at 33.0 µM -33% | [3]; [18] 6% | [3]; at 50.0 µM 50.4% | [3]; at 100.0 µM 2% | [4]; at 1.2 µM -53% | [4]; at 3.7 µM -44% | [4]; [17] -9% | [4]; at 11.0 µM -36% | [4]; at 33.0 µM -9% | [4]; [18] 30% | [4]; at 50.0 µM 35% | [4]; at 100.0 µM 19% | [15]; at 1.2 µM -31% | [15]; at 3.7 µM -34% | [15]; at 11.0 µM -31% | [15]; at 33.0 µM -9% | [15]; at 100.0 µM 67% | [5]; [17] -1% | [5]; [18] 24% | [5]; at 50.0 µM 16.4% | [6]; at 1.2 µM -8% | [6]; at 3.7 µM -8% | [6]; at 11.0 µM 5% | [6]; at 33.0 µM 12% | [6]; at 100.0 µM 20% | [7]; [17] 13% | [7]; [18] 38% | [7]; at 50.0 µM 22.4% | [8]; at 1.2 µM -11% | [8]; at 3.7 µM -10% | [8]; [17] 30% | [8]; at 11.0 µM 13% | [8]; at 33.0 µM 32% | [9]; at 1.2 µM -36% | [9]; at 3.7 µM -16% | [9]; at 11.0 µM 15% | [9]; at 33.0 µM -21% | [9]; at 100.0 µM 21% | [10]; at 1.2 µM -20% | [10]; at 3.7 µM -12% | [10]; at 11.0 µM -16% | [10]; at 33.0 µM 0% | [10]; at 100.0 µM -7% | [11]; at 1.2 µM -1% | [11]; at 3.7 µM -5% | [11]; at 11.0 µM 1% | [11]; at 33.0 µM 8% | [11]; at 100.0 µM 43% | [16]; [17] 2% | [16]; [18] 31% | [16]; at 50.0 µM 25.7% | [12]; at 1.2 µM -8% | [12]; at 3.7 µM -7% | [12]; at 11.0 µM -3% | [12]; at 33.0 µM 10% | [12]; at 100.0 µM 25%
active: [8]; [18] 83% | [8]; at 50.0 µM 74.5% | [8]; at 100.0 µM 74%
